# Dicer processing: inhibitors of human Dicer processing of pre-microRNA; z-score at 25 µM; Q9UPY3; actives 6% (n = 47,000); cat-ELCCA pre-miR-21 Dicer processing, chemiluminescence; stronger effect = higher value; in the data active = z-score above about 3, passing the limit was not always enough;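 also: plate controls were vehicle for no effect and no enzyme for full effect; higher signal means more uncleaved substrate so more Dicer inhibition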
# Target sequence (Q9UPY3 whole entry, looked up): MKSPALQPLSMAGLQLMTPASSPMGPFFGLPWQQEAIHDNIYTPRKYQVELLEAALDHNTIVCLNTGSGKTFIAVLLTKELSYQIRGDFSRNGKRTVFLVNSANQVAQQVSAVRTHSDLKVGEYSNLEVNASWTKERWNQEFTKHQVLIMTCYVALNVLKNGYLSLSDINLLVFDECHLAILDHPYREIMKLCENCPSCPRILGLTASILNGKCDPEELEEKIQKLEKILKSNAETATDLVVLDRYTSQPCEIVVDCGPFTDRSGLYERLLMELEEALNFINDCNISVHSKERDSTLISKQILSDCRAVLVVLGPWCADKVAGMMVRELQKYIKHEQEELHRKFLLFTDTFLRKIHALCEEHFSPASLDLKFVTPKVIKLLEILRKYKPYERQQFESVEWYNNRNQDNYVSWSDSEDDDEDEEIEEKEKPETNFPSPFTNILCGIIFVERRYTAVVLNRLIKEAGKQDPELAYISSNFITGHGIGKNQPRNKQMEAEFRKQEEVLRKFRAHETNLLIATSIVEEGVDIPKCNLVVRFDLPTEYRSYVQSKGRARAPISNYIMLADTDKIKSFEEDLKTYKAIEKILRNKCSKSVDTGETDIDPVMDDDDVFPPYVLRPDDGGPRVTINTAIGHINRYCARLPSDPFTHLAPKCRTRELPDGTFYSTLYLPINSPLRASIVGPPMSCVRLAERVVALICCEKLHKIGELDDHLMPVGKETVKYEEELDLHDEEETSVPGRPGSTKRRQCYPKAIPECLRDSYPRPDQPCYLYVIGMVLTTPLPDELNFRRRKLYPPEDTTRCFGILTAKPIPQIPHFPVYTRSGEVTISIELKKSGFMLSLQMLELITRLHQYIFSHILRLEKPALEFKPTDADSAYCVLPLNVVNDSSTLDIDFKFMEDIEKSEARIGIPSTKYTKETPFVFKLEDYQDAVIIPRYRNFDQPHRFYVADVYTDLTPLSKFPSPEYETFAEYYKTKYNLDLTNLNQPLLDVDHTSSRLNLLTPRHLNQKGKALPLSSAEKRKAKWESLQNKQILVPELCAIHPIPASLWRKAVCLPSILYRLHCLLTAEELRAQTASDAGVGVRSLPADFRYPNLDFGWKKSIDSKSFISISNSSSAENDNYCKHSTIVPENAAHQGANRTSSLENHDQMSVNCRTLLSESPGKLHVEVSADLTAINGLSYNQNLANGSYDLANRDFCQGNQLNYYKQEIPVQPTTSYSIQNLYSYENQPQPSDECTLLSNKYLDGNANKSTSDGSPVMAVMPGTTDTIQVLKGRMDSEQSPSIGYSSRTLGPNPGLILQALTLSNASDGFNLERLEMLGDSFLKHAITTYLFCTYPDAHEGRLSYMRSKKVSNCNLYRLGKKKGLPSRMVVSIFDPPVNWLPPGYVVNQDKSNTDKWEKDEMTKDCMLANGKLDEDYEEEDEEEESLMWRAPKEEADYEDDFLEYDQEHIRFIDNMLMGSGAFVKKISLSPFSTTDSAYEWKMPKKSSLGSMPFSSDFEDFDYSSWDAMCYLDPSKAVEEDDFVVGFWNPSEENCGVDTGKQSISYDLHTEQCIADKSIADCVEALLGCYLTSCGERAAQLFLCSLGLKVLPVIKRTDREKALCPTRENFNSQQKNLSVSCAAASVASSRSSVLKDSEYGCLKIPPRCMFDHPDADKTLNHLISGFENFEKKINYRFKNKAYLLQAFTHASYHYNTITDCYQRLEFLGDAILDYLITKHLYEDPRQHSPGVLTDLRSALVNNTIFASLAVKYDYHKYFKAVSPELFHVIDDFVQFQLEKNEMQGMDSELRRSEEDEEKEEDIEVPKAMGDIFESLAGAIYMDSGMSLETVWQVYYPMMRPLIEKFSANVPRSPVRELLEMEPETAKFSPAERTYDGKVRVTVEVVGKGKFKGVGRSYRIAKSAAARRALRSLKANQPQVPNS
# * = called active by the depositor. This is one part of a sample in which hits are shown more often than they occur.
SMILES,Dicer processing
COc1ccc(Oc2ccc([N+](=O)[O-])cc2C(=O)NNC(=O)c2ccc(Cl)cc2Cl)cc1,4.83*
C=CCOc1ccc(/C(O)=C2/C(=O)C(=O)N(CCOC)C23C(=O)N(CC)c2ccccc23)cc1C (stereo unspecified),6.05*
Cc1cc(C)c(C#N)c(OCC(=O)Nc2ccc(Oc3ccccc3)cc2)n1,1.24
CSc1ncccc1C(=O)NC(CC(C)C)C(=O)O (stereo unspecified),-1.79
CCOC(=O)C(=CNc1cc(F)ccc1F)C(=O)OCC,-1.78
COCCCN1C(=O)C(=O)/C(=C(\O)c2ccc(F)cc2)C12C(=O)N(C)c1ccccc12 (stereo unspecified),2.27
CN(C)CCN1C(=O)C(O)=C(C(=O)c2cc3ccccc3o2)C1c1ccc(OCc2ccccc2)cc1 (stereo unspecified),-0.19
CC1(C)CC(=O)C2=C(C1)N(c1ccc(S(N)(=O)=O)cc1)C(N)=C(C#N)C2c1ccccc1Cl (stereo unspecified),-0.26
COc1ccc(OC)c(C2C(C(=O)OC3CCCC3)=C(C)NC3=C2C(=O)CC(c2cccs2)C3)c1 (stereo unspecified),1.6
O=S(=O)(N/N=C/c1ccsc1)c1ccc(Cl)s1,-0.4
Cc1ccc(C2NC(=S)NC3=C2C(=O)c2ccccc23)cc1 (stereo unspecified),-1.48
COc1ccc(OC)c(C2Oc3c(OC)cccc3C3CC(c4ccccc4O)=NN32)c1 (stereo unspecified),0.8
O=S(=O)(c1ccc2c(c1)CCO2)N1CCCN(c2c(Cl)cncc2Cl)CC1,-0.94
CCn1c(SCC(=O)c2ccccc2)nc2sc3c(c2c1=O)CC(C)(C)OC3,-0.17
CCCOC(=O)C1=C(C)NC2=C(C(=O)CCC2)C1c1ccccc1Br (stereo unspecified),0.42
N#CC1=C(N)Oc2n[nH]c(-c3ccccc3)c2C1c1ccc(Cl)cc1 (stereo unspecified),-5.09
Cc1ccc(OCC(O)CN2C(=O)NC(C)(C)C2=O)cc1 (stereo unspecified),1.33
Cc1c(S(=O)(=O)Nc2ccccc2C(=O)NCC2CC2)sc2ccc(Cl)cc12,-0.69
C=CCN1C(=O)C(O)(CC(=O)c2ccc(C(C)C)cc2)c2ccccc21 (stereo unspecified),-1.54
CC[n+]1c(/C=C/c2ccc(N(C)C)cc2)ccn1-c1ccccc1,3.33*
CSc1scc(NC(=O)Nc2ccc(OC(F)(F)F)cc2)c1S(=O)(=O)C(C)C,0.88
COc1ccc(-c2nc(-c3cc4ccc(C)cc4[nH]c3=O)no2)cc1OC,0.44
COc1cc(C2c3c(oc4ccccc4c3=O)C(=O)N2c2ccc(C)cn2)ccc1O (stereo unspecified),4.32*
O=C1C(=O)N(CCCN2CCOCC2)C(c2cccnc2)/C1=C(\O)c1ccc(F)cc1 (stereo unspecified),3.45*
COc1ccc(C2C(C#N)=C(N)Oc3cc(O)ccc32)cc1C (stereo unspecified),-0.6
SMILES,Dicer processing
COc1cccc(C2C(C(=O)OC(C)C)=C(C)NC3=C2C(=O)CC(C)(C)C3)c1OC (stereo unspecified),0.09
CCOC(=O)Cn1c(C)nc2ccccc21,4.66*
CCN(CC)CCSc1nc(O)c(C)c(=O)[nH]1,2.93
O=C1CCC([N+](=O)[O-])C(c2cccc(OCc3ccccc3)c2)N1 (stereo unspecified),1.68
Cc1ccc(C)c(C2Nc3ccccc3NC3=C2C(=O)CC(c2cccs2)C3)c1 (stereo unspecified),3.37*
Cc1ccc(S(=O)(=O)CCSC2=CC(=O)CC(C)(C)S2)cc1,-3.16
Cn1c(=O)c2c(nc(NCCCO)n2Cc2ccc(Br)cc2)n(C)c1=O,2.13
CCCc1n(CC(O)COc2ccccc2C)c2ccccc2[n+]1C (stereo unspecified),0.57
CCOC(=O)c1ccc2c(c1)[C@@H]1C=CC[C@@H]1[C@H](c1cccnc1)N2,0.79
O=C(CC1(O)C(=O)N(Cc2ccccc2Cl)c2ccccc21)c1ccc2c(c1)OCCO2 (stereo unspecified),-0.45
Cc1ccc(NC(=O)NN(C)C)cc1NC(=O)NN(C)C,0.97
O=C(Cn1cc(C(=O)C2CCCCC2)c2ccccc21)NC1CCCCC1,0.92
CC(C)Sc1c(Cl)cccc1[N+](=O)[O-],-0.36
Cc1ccc(Sc2c(Sc3ccc(C)cc3)c(=O)c2=O)cc1,-2.34
CC(C)S(=O)(=O)c1csc(NC(=O)Nc2ccccc2Cl)c1Cl,3.77*
CN(C)/C=N/c1nnc(SCC#N)s1,-0.88
COC(=O)C1=NN(c2ccc(OC)cc2)C2C(=O)N(c3ccc(Br)cc3)C(=O)C12 (stereo unspecified),0.67
COc1ccc(/C(O)=C2/C(=O)C(=O)N(CC3CCCO3)C23C(=O)N(C)c2ccccc23)cc1C (stereo unspecified),2.19
CCOC(=O)c1sc(N2C(=O)c3oc4ccc(C)cc4c(=O)c3C2c2ccc(OC)cc2)nc1C (stereo unspecified),0.35
Cc1ccc(C2=NN3C(C2)c2cc(Br)ccc2OC3c2ccncc2)s1 (stereo unspecified),4.32*
O=C(CSc1nc2ccccc2s1)N1CCOCC1,1.02
NC(=O)c1sc(-c2ccc(Cl)cc2)cc1NS(=O)(=O)c1cc(C(F)(F)F)cc(C(F)(F)F)c1,3.7*
Cc1ccc(C(=O)Oc2ccc3oc(=O)sc3c2)cc1,5.08*
CCOc1ccccc1Oc1c(C)oc2cc(O)ccc2c1=O,0.76
O=C1c2ccccc2C(=O)N1CNc1ccccc1Oc1ccc(Cl)cc1Cl,-0.05
SMILES,Dicer processing
NS(=O)(=O)c1ccc(Cl)cc1Sc1ccccc1C(=O)O,-0.59
COc1ccc(OC)c(NC(=O)CSc2nccn2C)c1,-1.27
CC1CN(c2nc3ccccc3nc2SCC(=O)N2CCN(C3CCCCC3)CC2)CC(C)O1 (stereo unspecified),1.78
Cc1ccc(C2CC(C(F)(F)F)n3nc(C(=O)NCc4c(C)nn(C)c4C)c(Cl)c3N2)cc1 (stereo unspecified),-1.19
CC(C)COC(=O)CN1C(=O)C2C3c4ccccc4C(c4ccccc43)C2C1=O (stereo unspecified),1.16
COc1ccc(C2C(C#N)=C3N=C(N)c4ccccc4N3C3=C2C(=O)CCC3)cc1 (stereo unspecified),1.51
CC(C)C(=O)Nc1nc(NC(=O)C(C)C)nc(-c2ccccc2C(F)(F)F)n1,3.21*
Nc1nc2nc3c(c(-c4ccccc4)c2c(=O)[nH]1)C(=O)c1ccccc1-3,-0.08
CN(C)/C=C/C(=O)c1cc(Cl)ccc1Cl,-0.56
Oc1ccc(Cl)cc1-c1csnn1,0.76
CCOC(=O)CCC(=O)c1c(C)oc2ccc(OC)cc12,3.11*
CCCOC(=O)C1=C(C)NC2=C(C(=O)CC(C)(C)C2)C1c1ccc(O)cc1 (stereo unspecified),3.81*
Cc1cc(C)nc(SCC(=O)c2cccs2)n1,2.44
CC(C)Cc1nc(SCC(=O)c2ccccc2)n[nH]1,-0.18
O=S(=O)(C1=CC23CCCCC2(C=C(S(=O)(=O)c2ccc(Cl)cc2)C3)C1)c1ccc(Cl)cc1 (stereo unspecified),-0.82
Cc1cc(C(F)(F)F)cc(NNS(=O)(=O)c2cc(C(F)(F)F)cc(C(F)(F)F)c2)n1,0.82
CCOC(=O)c1c(CSc2ccccc2)oc2ccc(O)c(CN(C)C)c12,2.5
O=C(CCSc1nnc(NC(=O)Cn2c(=O)sc3ccccc32)s1)Nc1ccccc1,2.26
CCNC(=O)C(C)NC(=O)OC(C)(C)C (stereo unspecified),-0.15
COc1ccc(-c2nc3cc(N)ccc3o2)cc1Br,3.24*
COc1ccc(OC)c(C2C(C#N)=C(C)NC3=C2C(=O)CC(c2ccc(Cl)cc2)C3)c1 (stereo unspecified),0.49
N#CC1=C2N=C(N)c3ccccc3N2C2=C(C(=O)CCC2)C1c1ccc(Br)cc1 (stereo unspecified),0.96
C=CCOc1ccc(/C(O)=C2/C(=O)C(=O)N(CC3CCCO3)C23C(=O)N(C)c2ccccc23)cc1C (stereo unspecified),5.15*
Cc1ccc(/C(O)=C2\C(=O)C(=O)N(CCCn3ccnc3)C2c2ccco2)cc1 (stereo unspecified),0.48
O=S1(=O)N=C(Nc2cccc(F)c2)c2ccccc21,-1.2
SMILES,Dicer processing
Cc1cc(C)n2ncc(/C(N)=N/OC(=O)NC(C)C)c2n1,0.1
COc1ccc(C2C(C(=O)c3cc4ccccc4o3)=C(O)C(=O)N2c2nccs2)cc1 (stereo unspecified),0.91
O=c1cc(Nc2ccc(OC(F)(F)F)cc2)c2ccccc2o1,3.22*
Cc1c(NC(=O)/C=N/O)c(=O)n(-c2ccccc2)n1C,0.61
NNC(=O)c1ccc([N+](=O)[O-])cc1Cl,-0.83
Cc1ccc(NS(=O)(=O)c2ccc(Cl)cc2)c([N+](=O)[O-])c1,-0.45
CCOC(=O)C1=C(C)NC2=C(C(=O)CC(c3ccccc3)C2)C1c1cccc2ccccc12 (stereo unspecified),0.44
O=C(O)c1cccc(S(=O)(=O)Nc2ccc3oc(=O)sc3c2)c1,-0.91
Nc1c(-c2ccc3ccccc3n2)c2ccc([N+](=O)[O-])cc2c(=O)n1Cc1ccccc1,-1.11
O=C(NCC1CCCO1)N1CCOCC1 (stereo unspecified),-0.5
Cc1[nH]oc(=O)c1C=Nc1ccccc1,2.43
NC(=O)N/N=C/c1ccc2c(c1)OCO2,-0.72
Cc1nnc(SCC2=NN(c3nc4ccccc4[nH]3)C(=O)C2)s1,3.18*
